Assay results reported in PubChem BioAssay.
Calls of active or inactive are those of the source.

How the values were obtained:
[1] = tested on: PRMT1 (protein arginine N-methyltransferase 1); assay: small molecules binding arginine methyltransferase PRMT1 – biochemical, small-molecule microarray, 635 nm fluorescence, primary screen (AID 1088); details: higher = more signal;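 also: binding of Prmt1 protein to compounds spotted on small-molecule microarray slides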
[2] = growth effects on S. cerevisiae YJM789 – YJM789 clinical isolate, OD600, 24 h, basal, primary screen (AID 1089); details: higher = more signal, called active from +8 up or from −8 down;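 also: growth of clinical yeast isolate S. cerevisiae YJM 789 seeded 1000 cells per well; test concentration not given here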
[3] = S. pombe growth modifiers, basal conditions – strain 972, OD600, 24 h, no modulator, primary screen (AID 1090);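 also: basal condition with compound alone and no growth modifier present; test concentration not given here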; details: S. pombe 972 growth, higher = more signal, called active from +8 up or from −8 down
[4] = budding yeast growth modifiers under rapamycin – strain BY4716, OD600, 96 h, primary screen (AID 1091); also: test concentration not given here; details: S. cerevisiae BY4716 + rapamycin, higher = more signal, called active from +8 up or from −8 down
[5] = target: Torsin-1A-interacting protein 2 (Homo sapiens) (UniProt Q8NFQ8); assay: small molecules binding lysate-expressed LULL1 – cell lysate, human LULL1 lysate, 635/667 nm fluorescence, primary screen (AID 1092); details: small-molecule microarray, hLULL1 lysate binding, 635 nm fluorescence; higher = more signal;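 also: probe is lysate of COS7 cells overexpressing human LULL1; score merges per-feature 667 nm fluorescence with signal-to-noise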
[6] = optical density change of DRC41 E. coli – strain DRC41, OD650, 24 h, E. coli filamentation project, primary screen (AID 1093);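 also: MC1000 strain lacking acrAB efflux and sulA so SOS filamentation is blocked; test concentration not given here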; details: E. coli DRC41 growth, higher = more signal, called active from +8 up or from −8 down
[7] = probe aLefty2 binding to arrayed compounds – biochemical, biotinylated probe, 635/667 nm fluorescence, primary screen (AID 1094); details: small-molecule microarray, higher = more signal;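 also: score merges spot fluorescence near 667 nm with spot signal-to-noise ratio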
[8] = tested on: Noggin (protein binding on small-molecule microarray); assay: small molecules binding Noggin protein – biochemical, 635/667 nm fluorescence, primary screen (AID 1095); details: 635 nm fluorescence, higher = more signal;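 also: score merges 667 nm feature fluorescence with signal to noise over triplicate slides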
[9] = target: Neurogenic locus notch homolog protein 3 (Homo sapiens) (UniProt Q9UM47); assay: small molecules binding NOTCH3 protein – biochemical, 635/667 nm fluorescence, primary screen (AID 1096); details: small-molecule microarray, 635 nm fluorescence, higher = more signal
[10] = probe aEGFR binding to arrayed compounds – biochemical, biotinylated probe, 635/667 nm fluorescence, primary screen (AID 1097); details: small-molecule microarray, higher = more signal;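 also: probe is a biotinylated anti-EGFR antibody binding compounds printed on slides; score combines fluorescence near 667 nm and signal to noise of each spot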
[11] = tested on: Plasmodium falciparum Sir2 (PF13_0152, Sir2A); assay: Plasmodium falciparum Sir2A binding compounds – biochemical, small-molecule microarray, 635 nm fluorescence, primary screen (AID 1098); details: fluorescence 635 nm, higher = more signal;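 also: score merges spot fluorescence intensity with its signal-to-noise ratio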
[12] = probe aDKK1 binding to arrayed compounds – biochemical, biotinylated probe, 635/667 nm fluorescence, primary screen (AID 1099); details: small-molecule microarray, higher = more signal;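 also: score merges 667nm spot fluorescence with signal to noise across triplicate slides; reference of the scale not given here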
[13] = probe aCHRDL2 binding to arrayed compounds – biochemical, biotinylated probe, 635/667 nm fluorescence, primary screen (AID 1100); details: small-molecule microarray, higher = more signal
[14] = change in splice reporter luminescence, either direction, cell-based, HEK293, spliceosome inhibition project, primary screen (AID 1101); details: HEK293 splicing luciferase reporter, 24 h, higher = more signal, called active from +8 up or from −8 down;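 also: HEK293 cells carrying a splicing-competent luciferase reporter gene; test concentration not given here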
[15] = target: Fibroblast growth factor 10 (Homo sapiens) (UniProt O15520); assay: compounds binding fibroblast growth factor 10 – biochemical, small-molecule microarray, 635 nm fluorescence, primary screen (AID 1102); details: FGF10 binding, fluorescence 635 nm, higher = more signal
[16] = tested on: glycogen synthase kinase-3 (GSK3A per assay name; protocol says GSK3B); assay: compounds binding glycogen synthase kinase-3 – biochemical, small-molecule microarray, 635 nm fluorescence, GSK3A, primary screen (AID 1103); details: fluorescence 635 nm, higher = more signal; also: the record names both GSK3A and GSK3B
[17] = target: Epidermal growth factor receptor (Homo sapiens) (UniProt P00533); assay: compounds binding epidermal growth factor receptor – biochemical, small-molecule microarray, 635 nm fluorescence, primary screen (AID 1104); details: EGFR binding, higher = more signal;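 also: score merges 667 nm emission intensity with spot signal to noise over triplicate slides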
[18] = target: Follistatin-related protein 3 (Homo sapiens) (UniProt O95633); assay: compounds binding follistatin-related protein 3 – biochemical, small-molecule microarray, 635 nm fluorescence, primary screen (AID 1105); details: FSTL3 binding, higher = more signal;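 also: score merges emission near 667 nm and signal to noise per printed spot across three slides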
[19] = target: Dickkopf-related protein 1 (Homo sapiens) (UniProt O94907); assay: small molecules binding DKK1 protein – biochemical, small-molecule microarray, 635 nm fluorescence scan, primary screen (AID 1106); details: higher = more signal;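 also: score merges emission near 667 nm with signal to noise over three replicate slides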
[20] = tested on: Inhibin beta A chain (activin A); assay: small molecules binding activin A – biochemical, small-molecule microarray, 635 nm fluorescence scan, primary screen (AID 1107); details: INHBA, higher = more signal;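 also: mouse activin A protein probed at 4.33 µg/mL on printed slides; score merges bound-protein fluorescence near 667 nm with spot signal-to-noise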

Sequence of Epidermal growth factor receptor (Homo sapiens) (P00533 whole entry, looked up): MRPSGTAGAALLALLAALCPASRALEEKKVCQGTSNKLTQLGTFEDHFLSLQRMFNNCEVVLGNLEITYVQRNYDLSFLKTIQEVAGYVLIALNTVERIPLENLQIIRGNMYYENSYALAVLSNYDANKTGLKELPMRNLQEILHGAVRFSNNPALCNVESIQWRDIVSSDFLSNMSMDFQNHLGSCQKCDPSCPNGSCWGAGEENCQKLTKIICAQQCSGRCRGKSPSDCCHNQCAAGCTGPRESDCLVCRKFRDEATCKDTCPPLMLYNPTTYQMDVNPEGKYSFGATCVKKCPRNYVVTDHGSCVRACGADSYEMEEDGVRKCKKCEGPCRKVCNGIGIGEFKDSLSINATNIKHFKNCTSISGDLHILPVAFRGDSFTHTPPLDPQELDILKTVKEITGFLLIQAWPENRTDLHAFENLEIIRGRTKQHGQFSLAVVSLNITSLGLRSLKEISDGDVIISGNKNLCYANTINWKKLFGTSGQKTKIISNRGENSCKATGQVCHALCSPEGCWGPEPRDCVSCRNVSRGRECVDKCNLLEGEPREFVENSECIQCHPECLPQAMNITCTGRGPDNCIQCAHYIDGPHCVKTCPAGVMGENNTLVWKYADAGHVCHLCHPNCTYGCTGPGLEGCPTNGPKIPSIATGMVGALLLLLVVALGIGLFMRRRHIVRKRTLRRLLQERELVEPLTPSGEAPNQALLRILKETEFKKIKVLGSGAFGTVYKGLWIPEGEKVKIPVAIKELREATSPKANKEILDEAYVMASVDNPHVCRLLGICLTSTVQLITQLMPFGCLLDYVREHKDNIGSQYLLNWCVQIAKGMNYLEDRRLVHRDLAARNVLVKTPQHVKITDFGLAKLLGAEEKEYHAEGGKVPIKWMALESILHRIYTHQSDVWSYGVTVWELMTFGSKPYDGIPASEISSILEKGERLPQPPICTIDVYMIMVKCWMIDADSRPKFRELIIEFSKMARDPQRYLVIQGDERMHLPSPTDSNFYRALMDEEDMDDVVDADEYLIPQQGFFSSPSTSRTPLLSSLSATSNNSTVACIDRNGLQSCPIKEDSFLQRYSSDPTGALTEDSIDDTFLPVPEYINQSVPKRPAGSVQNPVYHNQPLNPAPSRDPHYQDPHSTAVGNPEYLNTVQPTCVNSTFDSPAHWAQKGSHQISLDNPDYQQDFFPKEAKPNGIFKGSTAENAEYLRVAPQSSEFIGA
Sequence of Fibroblast growth factor 10 (Homo sapiens) (O15520 whole entry, looked up): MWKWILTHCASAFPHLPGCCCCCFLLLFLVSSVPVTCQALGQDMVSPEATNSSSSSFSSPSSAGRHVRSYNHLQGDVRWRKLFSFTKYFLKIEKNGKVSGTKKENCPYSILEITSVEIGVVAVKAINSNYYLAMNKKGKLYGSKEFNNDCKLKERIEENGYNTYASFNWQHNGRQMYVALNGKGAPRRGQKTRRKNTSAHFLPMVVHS
Sequence of Neurogenic locus notch homolog protein 3 (Homo sapiens) (Q9UM47 whole entry, looked up): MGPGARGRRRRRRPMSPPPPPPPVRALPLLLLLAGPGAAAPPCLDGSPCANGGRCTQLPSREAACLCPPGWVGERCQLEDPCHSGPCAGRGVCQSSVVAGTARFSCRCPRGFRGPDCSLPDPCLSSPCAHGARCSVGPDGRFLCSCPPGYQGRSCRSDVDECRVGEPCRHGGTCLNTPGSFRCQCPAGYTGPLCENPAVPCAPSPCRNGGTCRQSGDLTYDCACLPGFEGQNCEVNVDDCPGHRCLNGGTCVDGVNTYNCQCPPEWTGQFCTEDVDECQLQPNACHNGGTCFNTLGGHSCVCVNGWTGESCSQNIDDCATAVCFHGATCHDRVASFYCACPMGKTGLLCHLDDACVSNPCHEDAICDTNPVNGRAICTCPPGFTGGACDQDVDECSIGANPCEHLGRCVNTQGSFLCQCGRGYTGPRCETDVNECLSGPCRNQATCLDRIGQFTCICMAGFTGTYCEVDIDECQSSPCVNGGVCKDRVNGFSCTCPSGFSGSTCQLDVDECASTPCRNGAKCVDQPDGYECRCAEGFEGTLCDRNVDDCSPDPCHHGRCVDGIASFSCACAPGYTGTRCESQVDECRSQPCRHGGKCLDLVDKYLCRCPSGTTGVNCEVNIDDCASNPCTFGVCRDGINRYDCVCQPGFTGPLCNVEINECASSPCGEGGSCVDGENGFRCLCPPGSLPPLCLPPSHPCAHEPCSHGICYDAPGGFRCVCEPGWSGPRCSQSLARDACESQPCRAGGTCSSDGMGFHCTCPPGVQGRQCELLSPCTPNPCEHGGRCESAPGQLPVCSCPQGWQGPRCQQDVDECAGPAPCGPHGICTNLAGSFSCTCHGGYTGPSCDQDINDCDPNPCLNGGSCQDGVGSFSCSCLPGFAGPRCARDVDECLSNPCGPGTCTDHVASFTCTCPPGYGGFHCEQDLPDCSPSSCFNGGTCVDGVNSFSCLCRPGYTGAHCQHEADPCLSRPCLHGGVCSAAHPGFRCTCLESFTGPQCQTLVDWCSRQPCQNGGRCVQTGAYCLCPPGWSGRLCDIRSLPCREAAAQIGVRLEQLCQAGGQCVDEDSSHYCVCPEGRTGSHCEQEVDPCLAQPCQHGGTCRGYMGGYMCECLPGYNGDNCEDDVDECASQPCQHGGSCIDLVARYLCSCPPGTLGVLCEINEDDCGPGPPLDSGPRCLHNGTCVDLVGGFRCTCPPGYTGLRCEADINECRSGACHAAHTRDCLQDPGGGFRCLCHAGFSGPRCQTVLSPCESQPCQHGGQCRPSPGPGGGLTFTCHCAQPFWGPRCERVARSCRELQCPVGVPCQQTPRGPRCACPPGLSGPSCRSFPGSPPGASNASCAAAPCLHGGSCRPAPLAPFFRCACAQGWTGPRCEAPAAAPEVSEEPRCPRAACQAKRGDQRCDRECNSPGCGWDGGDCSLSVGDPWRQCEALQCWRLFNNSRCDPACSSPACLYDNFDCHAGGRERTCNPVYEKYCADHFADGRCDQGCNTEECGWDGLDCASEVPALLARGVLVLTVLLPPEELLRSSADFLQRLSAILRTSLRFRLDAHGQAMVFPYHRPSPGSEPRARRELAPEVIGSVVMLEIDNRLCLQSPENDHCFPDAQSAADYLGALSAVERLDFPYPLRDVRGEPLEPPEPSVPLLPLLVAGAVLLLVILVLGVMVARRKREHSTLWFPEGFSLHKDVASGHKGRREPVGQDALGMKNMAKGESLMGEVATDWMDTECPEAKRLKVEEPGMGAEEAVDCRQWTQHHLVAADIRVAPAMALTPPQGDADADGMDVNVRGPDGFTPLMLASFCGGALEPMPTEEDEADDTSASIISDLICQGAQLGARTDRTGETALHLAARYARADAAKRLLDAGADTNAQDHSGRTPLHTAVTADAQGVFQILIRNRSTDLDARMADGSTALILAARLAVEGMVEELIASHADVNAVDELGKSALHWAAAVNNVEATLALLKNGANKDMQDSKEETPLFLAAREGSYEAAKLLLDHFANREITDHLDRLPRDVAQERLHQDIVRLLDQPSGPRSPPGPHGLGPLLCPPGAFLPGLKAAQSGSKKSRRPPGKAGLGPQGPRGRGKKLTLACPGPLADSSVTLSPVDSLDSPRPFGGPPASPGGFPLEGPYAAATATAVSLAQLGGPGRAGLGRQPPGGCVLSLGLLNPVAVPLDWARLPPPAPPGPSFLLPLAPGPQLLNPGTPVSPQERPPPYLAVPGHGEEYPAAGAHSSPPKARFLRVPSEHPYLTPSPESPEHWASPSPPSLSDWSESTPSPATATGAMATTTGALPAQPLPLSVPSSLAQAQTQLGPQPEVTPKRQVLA
Sequence of Dickkopf-related protein 1 (Homo sapiens) (O94907 whole entry, looked up): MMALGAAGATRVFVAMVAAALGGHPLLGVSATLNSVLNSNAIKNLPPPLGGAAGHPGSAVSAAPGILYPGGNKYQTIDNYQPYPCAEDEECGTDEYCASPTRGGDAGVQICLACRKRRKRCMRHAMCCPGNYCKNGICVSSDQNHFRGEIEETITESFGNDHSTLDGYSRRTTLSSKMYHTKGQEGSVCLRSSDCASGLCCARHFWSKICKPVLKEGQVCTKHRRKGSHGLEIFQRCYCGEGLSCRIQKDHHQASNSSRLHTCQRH
Sequence of Torsin-1A-interacting protein 2 (Homo sapiens) (Q8NFQ8 whole entry, looked up): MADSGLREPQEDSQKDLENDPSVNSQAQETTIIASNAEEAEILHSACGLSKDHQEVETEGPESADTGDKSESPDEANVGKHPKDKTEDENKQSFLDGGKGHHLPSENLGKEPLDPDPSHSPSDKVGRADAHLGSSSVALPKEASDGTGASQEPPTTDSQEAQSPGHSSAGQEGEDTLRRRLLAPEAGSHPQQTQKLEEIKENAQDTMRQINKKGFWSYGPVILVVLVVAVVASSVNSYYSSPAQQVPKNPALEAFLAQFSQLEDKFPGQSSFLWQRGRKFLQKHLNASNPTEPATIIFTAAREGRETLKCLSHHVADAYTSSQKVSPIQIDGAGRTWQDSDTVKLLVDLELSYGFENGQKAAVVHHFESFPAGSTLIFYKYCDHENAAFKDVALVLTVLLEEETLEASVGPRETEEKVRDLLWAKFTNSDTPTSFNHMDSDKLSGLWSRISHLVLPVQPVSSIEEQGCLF
Sequence of Follistatin-related protein 3 (Homo sapiens) (O95633 whole entry, looked up): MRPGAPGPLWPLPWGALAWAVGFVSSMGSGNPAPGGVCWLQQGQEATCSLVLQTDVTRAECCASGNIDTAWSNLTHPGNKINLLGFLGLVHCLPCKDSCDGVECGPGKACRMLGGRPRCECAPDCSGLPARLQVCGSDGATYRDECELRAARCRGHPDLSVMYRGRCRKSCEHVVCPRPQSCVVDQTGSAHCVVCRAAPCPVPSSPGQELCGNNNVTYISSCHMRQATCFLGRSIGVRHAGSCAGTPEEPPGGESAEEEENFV

SMILES	composite z-score [1]	z-score [2]	z-score [3]	z-score [4]	composite z-score [5]	z-score [6]	composite z-score [7]	composite z-score [8]	composite z-score [9]	composite z-score [10]	composite z-score [11]	composite z-score [12]	composite z-score [13]	z-score [14]	composite z-score [15]	composite z-score [16]	composite z-score [17]	composite z-score [18]	composite z-score [19]	composite z-score [20]
NC(=O)NCC#Cc1ccc2c(c1)[C@]1(C(=O)N2)[C@H](C(=O)N2CCN(c3ncccn3)CC2)[C@H]2C(=O)O[C@H](c3ccccc3)[C@H](c3ccccc3)N2[C@@H]1c1ccc(OCCO)cc1	1.18	2.47 (inactive)	2.31 (inactive)	5.27 (inactive)	1.89	1.37 (inactive)	-0.0321	0.513	1.13	-0.0271	0.695	0.23	0.433	-0.245 (inactive)	0.766	-0.364	0.669	1.08	0.151	0.926
C=CCN1C(=O)[C@@]2(O[C@@H](CCO)[C@H]([Si](C)(C)c3ccc(OC)cc3)[C@H]2C)c2cc(N3CCOC3=O)ccc21	0.989	1.53 (inactive)	0.885 (inactive)	9.68 (active)	1.86	0.976 (inactive)	-0.0755	-0.355	0.347	-0.134	0.392	0.0757	0.213	-0.887 (inactive)	-0.0196	0.612	-0.114	0.0282	-0.381	-0.171
[N-]=[N+]=Nc1ccccc1C[C@]1(C(=O)NCc2ccccc2)COC(c2ccc(OCCCO)cc2)=N1	1.32	1.04 (inactive)	0.184 (inactive)	32.1 (active)	3.33	1.04 (inactive)	0.0573	0.544	1.08	-0.0669	1.26	0.187	0.869	0.439 (inactive)	1.16	1.23	-0.404	1.01	-0.537	0.386
COc1ccc([Si](C)(C)[C@H]2[C@H](CCO)O[C@@]3(C(=O)N(Cc4ccc(N5C(=O)c6ccccc6Oc6ccccc65)cc4)c4ccccc43)[C@@H]2C)cc1	0.263	2.1 (inactive)	-1.25 (inactive)	22.7 (active)	0.822	0.511 (inactive)	0.0004	-1.01	-0.532	0.0125	0.094	-0.0509	0.477	-0.964 (inactive)	-0.94	-1.96	-0.732	-1.25	-1.02	-0.917
C=CCNC(=O)[C@H]1[C@@H]2C(=O)O[C@@H](c3ccccc3)[C@@H](c3ccccc3)N2[C@@H](c2ccc(O)cc2)[C@]12C(=O)N(C(=O)OCCOC)c1ccc(C#CCC(C(=O)OC)C(=O)OC)cc12	1.56	0.106 (inactive)	1.57 (inactive)	5.5 (inactive)	2.11	0.301 (inactive)	-0.0229	1.2	1.11	0.0551	1.37	0.119	0.236	0.173 (inactive)	1.1	1.19	0.564	0.914	0.641	0.23
NCCCCCNC(=O)[C@@H]1C[C@@H]2C(=O)N3CCC[C@H]3C(=O)N2[C@@H]1c1ccc(O)cc1	0.61	0.758 (inactive)	-0.986 (inactive)	1.3 (inactive)	1.97	1.05 (inactive)	0.512	0.408	0.391	0.171	1.1	0.919	0.857	-0.274 (inactive)	0.927	1.14	0.114	0.495	0.853	0.98
C=CCNC(=O)[C@H]1[C@@H]2C(=O)O[C@@H](c3ccccc3)[C@@H](c3ccccc3)N2[C@@H](c2ccc(OCCO)cc2)[C@]12C(=O)Nc1ccc(C#CCNC(N)=O)cc12	1.56	2.34 (inactive)	1.48 (inactive)	4.76 (inactive)	1.98	0.714 (inactive)	0.155	1.1	1.07	0.0562	1.2	0.867	1.05	-0.595 (inactive)	1.13	0.332	-0.471	0.65	0.0352	0.624
COc1cc2c(cc1OC)CN(C(=O)[C@@H]1[C@H]3C(=O)O[C@H](c4ccccc4)[C@H](c4ccccc4)N3[C@H](c3ccc(O)cc3)[C@@]13C(=O)Nc1ccc(C#CCCO)cc13)CC2	1.34	1.09 (inactive)	0.673 (inactive)	1.81 (inactive)	2.5	-0.385 (inactive)	-0.0809	0.32	0.667	-0.0424	0.552	-0.0984	0.562	-0.117 (inactive)	1.19	0.422	-0.0629	0.547	0.755	0.924
Cc1c(NC(=O)/C(C#N)=C/c2ccccc2Cl)c(=O)n(-c2ccccc2)n1C	0.315	-1.06 (inactive)	-1.76 (inactive)	-0.4 (inactive)	3.03	0.245 (inactive)	-0.158	0.0603	0.259	0.0092	0.633	-0.258	-0.0592	-0.378 (inactive)	0.185	-0.046	0.139	0.361	0.491	0.395
O=C(CS)NCCCCCCNC(=O)[C@@H]1C[C@@H]2C(=O)NCC(=O)N2[C@@H]1c1ccc(O)cc1	0.801	-2.07 (inactive)	0.172 (inactive)	-0.436 (inactive)	2.92	0.869 (inactive)	-0.0692	-0.728	-0.028	-0.218	1.57	-0.11	0.592	-1.65 (inactive)	-0.297	-0.135	-0.395	-0.586	-0.262	-0.716
C[C@@H]1ON(c2ccc(I)cc2)[C@H](c2ccc(OC(=O)OC(C)(C)C)cc2)[C@H]1C(=O)N1C(=O)OC[C@H]1Cc1ccccc1	1.35	-0.0865 (inactive)	-1.73 (inactive)	1.9 (inactive)	2.08	1.77 (inactive)	-0.0736	0.447	1.02	-0.0351	0.718	-0.14	-0.345	-1.78 (inactive)	0.367	1.07	0.458	0.872	0.567	0.0676
